# Reference: PubChem BioAssay AID1851 (National Center for Advancing Translational Sciences (NCATS), 2009)
# “And” between values parts separate entries of the source, which are not always exact repeats. Equal entries are not always repeated. The campaign covered roughly 16,000 compounds. About 4,000 (25%) were called active. Roughly 26% stayed inconclusive and do not appear here. Calls come from the whole dose curve; as a rule, active = well fitted curve in the direction sought with a large enough effect; inconclusive = small, poorly fitted or top-dose-only effect, or effect the other way; inactive = no such curve, though single readings can be large or run the other way. Only a sample is shown. The source holds several records for some structures; these can differ, active in one and inactive in another.
# Target: Cytochrome P450 2C9 (Homo sapiens) (UniProt P11712)
# Sequence (P11712 whole entry, looked up): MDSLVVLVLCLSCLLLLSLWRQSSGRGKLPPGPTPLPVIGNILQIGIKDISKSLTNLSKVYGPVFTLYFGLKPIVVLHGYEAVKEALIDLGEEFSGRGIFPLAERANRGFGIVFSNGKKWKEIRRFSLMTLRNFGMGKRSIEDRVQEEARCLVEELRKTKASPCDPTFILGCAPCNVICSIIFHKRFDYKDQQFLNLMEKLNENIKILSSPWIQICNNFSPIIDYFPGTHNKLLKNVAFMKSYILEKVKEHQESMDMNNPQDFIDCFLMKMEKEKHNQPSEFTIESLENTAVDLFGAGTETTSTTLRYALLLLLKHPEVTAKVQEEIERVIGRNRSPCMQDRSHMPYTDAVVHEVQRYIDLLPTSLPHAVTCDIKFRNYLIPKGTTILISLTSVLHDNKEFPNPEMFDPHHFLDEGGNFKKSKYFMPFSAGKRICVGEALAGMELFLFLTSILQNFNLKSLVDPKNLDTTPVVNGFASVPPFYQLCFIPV
# Experiment: Cytochrome panel assay with activity outcomes
# Conditions: recombinant CYP, pro-luciferin dealkylation, luminescence, p450-cyp2c9; series mostly up to 57.1 µM; activity, negative = inhibition: at the top concentration
# Method: The P450 gene superfamily is involved in the metabolism and clearance of xenobiotics. This assay used various human CYP P450 isozymes to measure the dealkylation of various pro-luciferin substrates to luciferin. The luciferin is then measured by luminescence after the addition of a luciferase detection reagent. Pro-luciferin substrate concentration in the assay was equal to its KM for its CYP P450 isozyme. Inhibitors and some substrates limit the production of luciferin, and decrease measured luminescence.
# NCGC Assay Protocol Summary:
# 1, Reagent, 2 uL, Isozyme and Pro-Luciferin
# 2, Library compounds, 23 nl, 40 uM to 0.24 nM dilution series
# 3, Controls, 23 nl, Isozyme specific inhibitor
# 4, Reagent, 2 uL, NADPH regeneration solution
# 5, Incubation time, 60 min, Isozyme specific temperature
# 6, Reagent, 4ul, Detection reagent
# 7, Incubation time, 20 min, Isozyme specific temperature
# 8, Detection, 1 sec, ViewLux luminescent read
# The luciferase-based P450-GloTM Screening Systems were obtained from Promega (Madison, WI) for CYP 1A2 (V9770), CYP 2C9 (V9790), CYP2 C19 (V9880), CYP 2D6 (V9890), and CYP 3A4 Luciferin-PPXE (V9910) and were adapted for 1,536-well microplates and an automated protocol. The control compounds furafylline for 1A2 (F124), sulfaphenazole for CYP 2C9 (S0758), ketoconazole for CYP 2C19 (K1003), quinidine for 2D6 (Q3625), and ketoconazole for 3A4 (K1003) were purchased from Sigma Aldrich (St. Louis, MO). Recombinant P450 enzymes were obtained from baculovirus constructs expressed in insect cells (BD/Gentest).
# Medium-binding white solid Kalypsys plates used. Mixtures kept on ice. 1A2: 10 nM 1A2, 100 uM Luc-ME, 100 mM KPO4; 2C9: 10 nM 2C9, 100 uM Luc-H, 25 mM KPO4; 2C19: 5 nM 2C19, 10 uM Luc-H EGE, 50 mM KPO4; 2D6: 5 nM 2D6, 30 uM Luc-ME EGE, 100 mM KPO4; 3A4: 10 nM, 25 uM Luc-PPXE. All amounts are reflected in their final concentration, working concentration is 2x.
# NADPH regeneration solution: 1.3 mM NADP+, 3.3 mM glucose-6-phosphate, 3.3 mM MgCl2, 0.4 U/mL glucose-6-phosphate dehydrogenase for all isozymes, 200 mM KPO4 for 3A4. Mixture prepared at RT but kept on ice during automated run.
# RT incubation in auxilliary plate hotel for 1A2, 2D6, and 3A4; 37C for 2C9 and 2C19.
# Keywords: P450, CYP1A2, CYP2C19, CYP2C9, CYP2D6, CYP3A4, Luciferase, MLSMR, MLSCN, NIH Roadmap, qHTS, NCGC
# % is set by controls: 0 for no effect and ±100 for the full control effect.
Structure (SMILES),"activity, negative = inhibition",AC50
Cc1noc(C)c1-c1nc(NC2CCNCC2)c2ccccc2n1,13% [at 2.29 µM] (inactive),–
COc1ccccc1CN1CCC2(CC1)CCN(S(=O)(=O)c1ccccc1)CC2,8.41% (inactive),–
O=[N+]([O-])c1ccc(S(=O)(=O)Cc2ccccc2)c2nonc12,–,0.316 µM (active)
CO[C@H]1COC(=O)[C@@H](Cc2ccccc2)NC(=O)[C@@H](C)COC(=O)CCC[C@@H]1C,18.6% [at 11.4 µM] (inactive),–
CC(C)OCCCN1CN(S(=O)(=O)c2cccc(Cl)c2)c2nc3ccccc3nc21,–,2.82 µM (active)
Cc1ccc(S(=O)(=O)NCc2ccccc2)cc1,-8.12% (inactive),–
Cn1c(=O)c(-c2ccc(F)cc2)nc2cnc(Oc3ccccc3)nc21,13.7% (inactive),–
CC(C)(N=NC(C)(C)C1=NCCN1)C1=NCCN1,3.47% [at 11.4 µM] (inactive),–
Cc1cc(=O)c2c(O)c(O)ccc2o1,19.8% (inactive),–
CC(C)CN1CCC2(CC1)CCN(C(=O)c1ccncc1)CC2,4.6% (inactive),–
O=C(CCNC(=O)Cn1ccc2ccccc2c1=O)NCCCN1CCN(c2ccc(F)cc2)CC1,-10.9% (inactive),–
CCCCOC(=S)NC(=O)c1sc2ccccc2c1Cl,–,0.282 µM (active)
COC(=O)c1c(C)nc2ccccc2c1C(=O)O,-8.6% (inactive),–
FC(F)(F)c1cc(CN2CCCC3(CCNCC3)C2)cc(C(F)(F)F)c1,18.9% (inactive),–
COC(=O)[C@@]1(Cc2ccc(F)cc2)[C@H]2c3cc(C(=O)N4CCCC4)n(Cc4ccc(C)o4)c3C[C@H]2CN1C(=O)c1ccccc1,–,3.98 µM (active)
CCOC(=O)C1(C(=O)O)NC(=O)CC1c1ccccc1 (centres undefined),-28.6% (inactive),–
CC(=O)SCC[N+](C)(C)C,9.28% (inactive),–
Cn1c(=O)[nH]c(=O)c2c1nc(CN(Cc1ccccc1)Cc1ccccc1)n2CCN1CCOCC1,–,15.8 µM (active)
Nc1nc(SCc2ccccc2[N+](=O)[O-])c2[nH]cnc2n1,-28.6% [at 11.4 µM] (inactive),–
O=C(c1ccco1)N1CCC[C@@]2(CCN(Cc3ccccc3)C2)C1,2.14% (inactive),–
CCCCCCN(CCCCCC)C(=O)Cc1c(-c2ccc(Cl)cc2)[nH]c2ccc(Cl)cc12,-16.9% (inactive),–
CN1CCCC2(CCN(C(=O)c3cccn3C)CC2)C1,9.11% (inactive),–
CCOC(=O)C(CC)(CC)C(=O)/C=C/c1ccc(Br)cc1,–,5.01 µM (active)
CN(C)c1ccc(-c2nc(N3CCNCC3)c3ccccc3n2)cc1,0.369% [at 2.29 µM] (inactive),–

Structure (SMILES),"activity, negative = inhibition",AC50
O=C(Cc1ccc(S(=O)(=O)N2CCOCC2)s1)Nc1nc2c(s1)CCCC2,–,15.8 µM (active)
CCCC[C@@H]1CN2[C@H](c3ccc(Br)cc3)[C@@H](C)CC[C@H]2C(=O)O1,-13.2% [at 11.4 µM] (inactive),–
C[C@@H](C(=O)O)c1ccc(-c2ccccc2)c(F)c1,–,10 µM (active)
COCC(=O)N1CCC2(CCCN(Cc3ccccc3OC)C2)CC1,-0.625% (inactive),–
Cc1cc(NC(=O)c2nn(C)c(C)c2[N+](=O)[O-])no1,-8.43% (inactive),–
C[C@@H](C(=O)NCc1cccc2ccccc12)[C@H]1C[C@]1(C)[C@H](NC(=O)OCc1ccccc1)c1ccccc1,–,3.16 µM (active)
CCOc1ccc(N(C(C)C(=O)NC(C)CC)S(C)(=O)=O)cc1 (centres undefined),–,5.62 µM (active)
Cc1ccc(CSC(N)=Nc2ccccc2)cc1C,7.44% [at 11.4 µM] (inactive),–
O=C(O)c1cc(-c2ccncc2)nc2ccccc12,-29.2% [at 11.4 µM] (inactive),–
CCCc1c(OCCCOc2ccc(OCC(=O)O)cc2)ccc(C(C)=O)c1O,–,10 µM (active)
COc1ccc(-c2nc3cnc(N4CCN(C)CC4)nc3n(CCC#N)c2=O)cc1,–,inactive
Cc1noc(C)c1-c1cc(Nc2ccccc2)ncn1,-12.1% [at 2.29 µM] (inactive),–
CCCC(=O)NCCc1c2n(c3ccc(OC)cc13)Cc1ccccc1-2,–,1.26 µM (active)
Cc1cc(C)c(S(=O)(=O)N2CCCCC2)c(C)c1N(C)S(=O)(=O)c1ccccc1,–,2 µM (active)
CCN1C(=O)[C@H]2[C@H]3[C@H](O)[C@H](O)C/C(=N/O[C@@H](C)c4cn([C@H]5COC[C@H]5O)nn4)[C@@H]3CC[C@@H]2C1=O,9.59% [at 11.4 µM] (inactive),–
COCC(=O)N1CCC[C@@]2(CCN(C(=O)Nc3cccc(F)c3)C2)C1,3.07% (inactive),–
CC1CCCN(C(=O)c2sc3cc([N+](=O)[O-])ccc3c2Cl)C1 (centres undefined),-13.6% (inactive),–
Cc1noc(C)c1-c1nccc(N(C)C)n1,-8.59% [at 2.29 µM] (inactive),–
O=C(c1cccc(F)c1)N1CCC2(CCCN(Cc3nccs3)C2)CC1,-3.9% (inactive),–
COc1ccc(-n2c(CNC(=O)c3cc(OC)c(OC)c(OC)c3)n[nH]c2=S)cc1,-17.4% (inactive),–
CC1CCN(C(=O)CN(C)S(=O)(=O)c2cccc3nsnc23)CC1,-12.1% (inactive),–
O=Nc1c(O)n(Cc2cccc(Cl)c2)c2ccccc12,–,2.51 µM (active)
CO[C@@H]1COC(=O)CC=C[C@@H](C)[C@@H]2C=C[C@@H](O)[C@@H](COC(=O)C/C=C\[C@H]1C)O2,-2.62% [at 11.4 µM] (inactive),–
NC(=O)N1c2ccccc2C=Cc2ccccc21,-13.6% [at 25.6 µM] (inactive),–

Structure (SMILES),"activity, negative = inhibition",AC50
Nc1ncnc2c1ncn2[C@H]1O[C@@H](C(=O)OCCO)[C@@H](O)[C@H]1O,-1.34% [at 11.4 µM] (inactive),–
Cc1nc2c([nH]1)c(=O)n(C)c(=O)n2Cc1ccco1,13.3% (inactive),–
CC(C)[C@@H](OCc1ccccc1)[C@H](C)/C=N\O[C@@H](C)c1cn([C@H](CO)Cc2ccccc2)nn1,-21.6% [at 11.4 µM] (inactive) and -25.5% [at 11.4 µM] (inactive),–
CNc1cc(OC)c(C(=O)N[C@@H]2CCN(Cc3ccccc3)[C@H]2C)cc1Cl,-7.74% (inactive),–
CC1(C)OC(=O)N(Cc2ccco2)C1(C)O (centres undefined),-21.2% (inactive),–
COC(=O)CCSc1cc([N+](=O)[O-])cc2c1c(C1OCCS1)nn2-c1ccccc1 (centres undefined),–,10 µM (active)
CC(C)Oc1ccc(C(=O)Nc2ccc(NC(=O)c3ccco3)c(Cl)c2)cc1,–,14.1 µM (active)
Oc1ccc(Cl)cc1C=Nc1cnc2ccccc2c1,1.22% [at 11.4 µM] (inactive),–
CCOC(=O)N1CCN(C(=O)CCn2nc(-c3ccccc3)ccc2=O)CC1,-13.9% (inactive),–
O=C(O)CN1CCN(Cc2ccccc2Cl)C1=O,-29.3% (inactive),–
O=C(c1csnn1)N1CCC2(CCCN(Cc3ccccc3)C2)CC1,-6.31% (inactive),–
CC(C)C(=O)Nc1ccc(Sc2ccc(F)cc2)cc1,–,14.1 µM (active)
O=S(=O)(c1ccc(Cl)cc1)c1cnc(-c2cccnc2)nc1-c1ccccc1,-6.19% (inactive),–
NCCCCNS(=O)(=O)c1ccc2c(Cl)cccc2c1,–,2 µM (active)
CN(C)c1ncc2ncc(=O)n(CCc3ccccc3)c2n1,–,6.31 µM (active)
Cc1ccc(SCCNC(=S)Nc2ccc(C)c(C)c2)cc1,–,12.6 µM (active)
CCOC(=O)N1CCN(c2nc(-c3ccco3)cc(C(F)(F)F)n2)CC1,–,1.12 µM (active)
CCCn1c(=O)c2[nH]c(-c3ccc(OCC(=O)NCCN)cc3)nc2n(CCC)c1=O,-17.5% (inactive),–
COc1cccc([C@@H]2Oc3ccc(OC)cc3/C(=N/O[C@@H](C)CN3CCCCc4nc(C)c(C)cc43)[C@@H]2O)c1,–,1.58 µM (active)
COc1cccc([C@H]2Oc3ccc(OC)cc3/C(=N\OC[C@@H](O)[C@@H]3O[C@@H]4OC(C)(C)O[C@@H]4[C@H]3O)[C@@H]2O)c1,-20.5% [at 11.4 µM] (inactive),–
CNc1cc(N2CCCCCC2)ccc1[N+](=O)[O-],–,6.31 µM (active)
O=C(/C(=C/c1ccc(Cl)cc1)c1nc2ccccc2[nH]1)c1ccccc1,–,0.631 µM (active)
Cn1c(=O)c(-c2ccc(Cl)cc2)nc2cnc(Oc3ccccc3)nc21,-2.59% (inactive),–
Cc1ccc(COc2coc(CO)cc2=O)cc1,-10.7% (inactive),–

Structure (SMILES),"activity, negative = inhibition",AC50
Cc1sc(NC(=O)C2CCCCC2)c(C#N)c1-c1ccccc1,–,15.8 µM (active)
CCCc1ccc(Oc2cc(C)nc(N3CCOCC3)n2)cc1,–,25.1 µM (active)
CCN(CC)c1ccc(N2C(=O)/C(=C/c3cccnc3)SC2=S)cc1,-19.1% (inactive),–
COc1cccc(/C=N\NC(=O)c2cc(OCC(F)(F)F)ccc2OCC(F)(F)F)c1,-8.34% (inactive),–
C#CCCCO/N=C1/[C@H]2O[C@@H]2[C@@H](O)[C@H]2[C@H]1CCn1c(=O)n([C@@H](CC)c3ccccc3)c(=O)n12,4.97% [at 11.4 µM] (inactive),–
CCCCCCCCC(=O)N/N=C/c1ccccn1,-23.2% (inactive),–
Fc1ccc2c(c1)C(c1ccncc1)=NNC(c1ccc(Cl)cc1)=N2,–,0.282 µM (active)
CN1CCN(c2ncc3nc(CCc4ccccc4)c(=O)n(Cc4cccs4)c3n2)CC1,–,25.1 µM (active)
COc1cccc(-c2nccc(NCc3ccccc3)n2)c1,-19.2% [at 2.29 µM] (inactive),–
O=C(Cn1c(=O)n(Cc2ccco2)c(=O)c2c3c(sc21)CCCCC3)c1ccccc1,–,2.51 µM (active)
COc1cccc([C@@H]2Oc3ccc(Br)cc3C(=O)[C@H]2O)c1,–,2.51 µM (active)
O=c1[nH][nH]c(C(F)(F)F)c1C=Nc1ccccc1Cl,-29.7% (inactive),–
COCCn1nc2cc(C(=O)NCc3cc(C(F)(F)F)cc(C(F)(F)F)c3)ccc2c1OC,-29.5% (inactive),–
N[C@@H](C(=O)O)c1ccc(C(=O)O)c(C(=O)O)c1,–,12.6 µM (active) and inactive
Cc1ccc2nc(-c3ccc(NC(=O)c4ccc(N)cc4)c(S(=O)(=O)O)c3)sc2c1,-3.37% [at 11.4 µM] (inactive),–
N#CCCn1c(=O)c(-c2ccc(F)cc2)nc2cnc(N3CCOCC3)nc21,17.5% (inactive),–
O=S(=O)(c1ccccc1)N1CCC2(CCCN(c3ccccc3)C2)CC1,–,1.26 µM (active)
CCN(CC)CCCNC(=O)CC1Sc2ccccc2NC1=O (centres undefined),-23.3% (inactive),–
O=C(O)CCC(=O)N1CCOc2ccc(Cl)cc21,0.992% (inactive),–
Cc1ccc(-n2c(N)c(C(=O)NCc3ccco3)sc2=S)cc1,–,14.1 µM (active)
CN(Cc1ccco1)c1ncncc1-c1cccc(C#N)c1,2.42% [at 2.29 µM] (inactive),–
CN(c1ccc(C(=O)NCc2ccccn2)cc1)S(C)(=O)=O,4.78% (inactive),–
